Measurements published in PubChem BioAssay AID1745849 (National Center for Advancing Translational Sciences (NCATS), 2022).
The whole screen tested about 2,100 compounds, of which about 320 (15%) were called active. Another 52% or so got no clear call; they are omitted. The list shows a part of the results. Unmarked numbers belong to inactive results. Calls come from the whole dose curve; as a rule, active = well fitted cell-killing curve with a large enough effect; inconclusive = small, poorly fitted or top-dose-only effect, or effect the other way; inactive = flat fitted curve, though single readings scatter.

Test: Viability Counterscreen for CMV-Luciferase Assay of Inhibitors of ATXN expression; note: nearly all actives have a fitted effect of over 55% in size
Settings: HEK-293 CMV-luciferase cells viability, protease fluorescence, 24 h; activity change, negative = cytotoxicity: at the top concentration
Summary of the method: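 Compounds are tested in a dilution series on HEK-293 cells carrying the CMV-driven luciferase. After a 24 hr incubation, a protease substrate (25 uM final, 30 min) gives the viability fluorescence, and SteadyGlo gives the reporter luminescence.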
% is set by controls: 0 for no effect and ±100 for the full control effect; potency is the fitted concentration of half-maximal effect.

SMILES	activity change, negative = cytotoxicity	Potency
CC(C)(C)OC(=O)CNC(=O)c1[nH]cnc1C(=O)Nc1ccc(CNC(=O)OC(C)(C)C)cc1	-25.6% [at 57.5 µM]	
CCC1=C(CC2NCCc3ccccc32)CC2c3cc(OC)c(OC)cc3CCN2C1 (stereo not given)		10 µM (active)
CCN(c1ccccc1)S(=O)(=O)c1ccc(C(=O)N(CCCN(C)C)c2nc3c(C)cccc3s2)cc1		28.2 µM (active)
O=C(C1CCC(CNS(=O)(=O)c2cccc3nsnc23)CC1)N1CC=C(c2ccccc2)CC1 (stereo not given)	7.33%	
Cc1ccc(C)n1-c1ccc(C(=O)N2CCC(C(N)=O)CC2)cc1	-20.6%	
Cc1ccnc(NC(=O)CCCc2c[nH]c3ccccc23)c1	-25.6%	
Cc1nnc(SC(C)C(=O)Nc2ccc(Cl)cn2)n1Cc1ccccc1 (stereo not given)	-1.27% [at 57.5 µM]	
Cc1onc(-c2ccccc2)c1C(=O)Nc1ccc(S(=O)(=O)NC(C)(C)C)cc1	24.8% [at 57.5 µM]	
Cc1sc2cc3c(c(C(=O)c4ccccc4)[n+]2c1C)-c1cccc2cccc-3c12		10 µM (active)
O=C(c1cccc(Cl)c1)c1nn(-c2ccccc2)c(=O)cc1C(F)(F)F		22.4 µM (active)
Cc1ccc(C)c(S(=O)(=O)N2CCN(c3ncnc4sccc34)CC2)c1	-8.19%	
O=c1cnnc(N/N=C/c2ccccn2)[nH]1		1.58 µM (active)
O=C(N/N=C/c1cc([N+](=O)[O-])ccc1O)c1c[nH]c2ccccc12		28.2 µM (active)
CCCCn1c(/C=N/Nc2nc3ccccc3[nH]2)nc2ccccc21	-17.7%	
Cc1occc1C(=O)N/N=C/c1c(O)ccc2ccccc12	29.1% [at 57.5 µM]	
O=C(NNCc1ccccc1)c1ccccc1	1.33% [at 57.5 µM]	
Cc1cc(N2CCN(Cc3nc(-c4ccc(Cl)cc4)oc3C)CC2)cc(C)n1	-23.3% [at 57.5 µM]	
CC1(C(=O)NCc2cccc(C(F)(F)F)c2)CCN1Cc1ccc(-c2ccccc2)o1 (stereo not given)	-27.9% [at 57.5 µM]	
COC(=O)COc1ccc(-c2nccc(-c3ccccn3)n2)cc1	-6.76%	
Cc1[nH]c(=O)c(C(=O)/C=C/c2ccccc2)c2c1CCCC2		11.2 µM (active)
Cc1cc(Oc2ccc(Cl)cc2)nc(-c2ccccn2)n1	9.12% [at 57.5 µM]	
CC(C)(C)c1ccc(CC(=O)N2CCC2(C)C(=O)Nc2cnc3ccccc3c2)cc1 (stereo not given)	-1.12%	
O=C(CNC(=O)c1ccccc1Br)N/N=C/c1cc(Br)ccc1O	-27.5%	
CCNc1ccc(Br)cc(C(=O)/C=C/c2ccccc2Cl)c1=O	-19.1%	
COc1ccc(-c2csc(Nc3ccc(S(N)(=O)=O)cc3)n2)cc1OC	-22.9% [at 57.5 µM]	

SMILES	activity change, negative = cytotoxicity	Potency
Cn1cc(SCC(=O)Nc2nc3ccccc3s2)c2ccccc21	-20.3%	
COc1cccc(/C=N/n2c(N)c(S(=O)(=O)c3cccs3)c3nc4ccccc4nc32)c1OC		14.1 µM (active)
Cc1ccc(Nc2c(-c3ccccn3)nc3cccc(C)n23)cc1		3.98 µM (active)
CCN(CC)c1ccc(C(=O)N/N=C/c2ccccc2OC(F)F)cc1	-26.8%	
NS(=O)(=O)c1ccc(CCNc2nn3c(-c4cccc(OC(F)(F)F)c4)cnc3s2)cc1	-22.9%	
COc1cc2ccnc(Cc3cccc(OC)c3OC)c2cc1OC	10.6% [at 57.5 µM]	
NS(=O)(=O)c1ccc(CCNC(=O)COC(=O)/C=C/c2cc(Br)ccc2F)cc1	3.54%	
O=C(NNc1nc2ccc(Cl)cc2s1)c1cc(-c2cccs2)nc2ccccc12	-18.1%	
O=C(Nc1ccc(N2CCOCC2)c(Cl)c1)c1c(F)c(F)c(F)c(F)c1F	5.69%	
Cc1cc(C(=O)CN2C(=O)c3ccccc3S2(=O)=O)c(C)n1CC1CCCO1 (stereo not given)	7.21% [at 57.5 µM]	
Cc1ccc(C(=O)NNC(=O)CCCN2C(=O)/C(=C/c3ccccc3Cl)SC2=S)cc1	-26.5% [at 57.5 µM]	
COc1cc(/C=C2\SC(=O)N(CC(=O)Nc3ccccc3F)C2=O)cc(Cl)c1O	26%	
Cn1c(=O)c2c(nc(CN3CCN(Cc4ccccc4)CC3)n2Cc2ccc(Cl)cc2)n(C)c1=O		25.1 µM (active)
O=C(N/N=C\c1ccc([N+](=O)[O-])s1)c1cncc(Br)c1		10 µM (active)
COc1cc(-c2nnc(SCC(=O)N(Cc3ccccc3)C(C)(C)C)o2)cc(OC)c1OC	-7.89%	
Cc1ccc(/C=C2\SC(=S)N(CCCC(=O)Nc3ccc(O)cc3)C2=O)cc1	-5.85%	
CC(=O)C(C(C)=O)c1c(Cl)c(O)c(O)c2c(C(=O)c3ccccc3)coc12		7.08 µM (active)
COC1=C(C)C(O)=C(C(=O)/C=C/c2ccccc2)C(=O)C1(C)C	-17.6% [at 57.5 µM]	
COc1ccc(CC2C(=O)NC(C)C(=O)N(C)C3Cc4ccc(cc4)Oc4cc(ccc4O)CC(C(=O)NC(C)C(=O)NC(C)C(=O)N2C)N(C)C3=O)cc1 (stereo not given)		0.316 µM (active)
O=C(Nc1cccc2cccnc12)c1csc(COCCO)n1	7.27% [at 57.5 µM]	
Cc1cc(NC(=O)CSc2nccn2-c2cccc(C)c2C)no1	-8.06%	
NNC(=O)/C(=N/Nc1ccccc1)S(=O)(=O)c1ccc(Cl)cc1		10 µM (active)
CCN(CC)S(=O)(=O)c1ccc(C)c(NC(=S)N2CCN(c3ccccn3)CC2)c1	-19.9% [at 57.5 µM]	
CC(=O)c1ccc(N2CCN(CC(O)COC(c3ccccc3)c3ccccc3)CC2)cc1 (stereo not given)	-1.22%	
Cc1cc(Nc2cccc([N+](=O)[O-])c2)n2c(nc3ccccc32)c1C#N		3.55 µM (active)

SMILES	activity change, negative = cytotoxicity	Potency
c1ccc(Nc2nc(N3CCCCC3)nc(N3CCNCC3)n2)cc1	3.96% [at 57.5 µM]	
COc1ccc(Br)cc1C(=O)NC(=S)Nc1ccc(CN2CCOCC2)cc1	-23.8% [at 57.5 µM]	
CCCCn1c2ccc(F)cc2c2nnc(NN)nc21		14.1 µM (active)
CSc1cccc(NC(=O)c2ccc(CN3CCc4ccccc4C3)cc2)c1	-27.3% [at 57.5 µM]	
NC(c1ccccc1)c1csc(NC(=O)Nc2ccccc2Oc2ccccc2)n1 (stereo not given)	-17.3%	
O=C(C1CCC(CNS(=O)(=O)c2cccs2)CC1)N1CCN(c2ccc(F)cc2)CC1 (stereo not given)	3.95%	
CCOC(=O)N(C)c1c(CC)nc2c(OCc3ccccc3OC)cccn12	14.1% [at 57.5 µM]	
CC(C)COCc1ccc(O)c2ncccc12	-13.8%	
CCc1cc(-c2nnn(CCC3COCCO3)c2CC)ccc1-c1cn(CCc2c[nH]c3ccccc23)nn1 (stereo not given)	-21% [at 57.5 µM]	
Cc1cc(C)c(C(=O)N2CCCC(N3CCN(c4cccc(C(F)(F)F)c4)CC3)C2)o1 (stereo not given)	-20.6%	
COc1ccccc1N(C)S(=O)(=O)c1ccc(C(=O)Nc2ccc(N3CCOCC3)cc2)cc1	-29.3% [at 57.5 µM]	
CC(=O)N1c2ccc(S(=O)(=O)N3CCC(C(=O)N4CCN(c5ccc(Cl)cc5)CC4)CC3)cc2CC1C (stereo not given)	-27.4% [at 57.5 µM]	
COc1cc(C(=O)O/N=C(\N)Cc2ccc([N+](=O)[O-])cc2)cc(OC)c1OC		3.16 µM (active)
Cc1cc(SCC(=O)N/N=C/c2ccc(O)cc2O)c(C)cc1Br		11.2 µM (active)
Cc1ccc(C(=O)N(C)CC(=O)Nc2ccc(Cl)c(C(F)(F)F)c2)cc1S(=O)(=O)N1CCCCC1		20 µM (active)
CCN(CC)c1nc(-c2ccccn2)nc(-c2ccccc2)c1C#N		5.62 µM (active)
O=C(C1CC(=O)N(c2ccc3c(c2)OCCO3)C1)N1CCN(c2ccccc2)CC1 (stereo not given)	1.88%	
Cc1cc(C)n(CCC(=O)N/N=C/c2ccc(O)cc2O)n1	-20.7%	
Cc1ccsc1/C=C/C1=Cc2c(sc(NC(=O)CSc3n[nH]c(N)n3)c2C#N)C(C)(C)C1	2.76% [at 57.5 µM]	
Cc1nc2ccccc2n1-c1nc(-c2ccco2)cc(C(F)(F)F)n1		10 µM (active)
N#Cc1c(Oc2ccc3ccccc3c2)sc(C(=O)c2ccccc2)c1N	-22.7% [at 57.5 µM]	
OC(CNCCc1ccccc1)COc1ccc(OCC(O)CNCCc2ccccc2)cc1 (stereo not given)		28.2 µM (active)
Cc1cc(C)nc(/N=C(\N)Nc2ccc(OCc3ccccc3)cc2)n1	-27.6% [at 57.5 µM]	
CC(C)N(Cc1ccccc1)C(=O)/C=C/c1ccccc1[N+](=O)[O-]	-9.06% [at 57.5 µM]	
O=S(=O)(c1ccc2c(c1)OCCO2)N1CCC(c2nc3ccc(Cl)cc3[nH]2)CC1	-13.8%	

SMILES	activity change, negative = cytotoxicity	Potency
C=CCc1cccc(/C=N/NC(=O)CCCNc2ccc(C)cc2)c1O		20 µM (active)
c1cnc2c(c1)ccc1cccnc12		5.01 µM (active)
COc1cc(OC)c(OC)cc1/C=C1\CC(C)C/C(=C\c2cc(OC)c(OC)cc2OC)C1=O (stereo not given)	-29.6% [at 57.5 µM]	
COc1cccc(CN(C)C(=O)c2ccc(OCC(=O)Nc3cccc(C(F)(F)F)c3)c(OC)c2)c1		17.8 µM (active)
CC(=O)c1sc(NC(=O)c2cc(-c3ccccc3)nn2-c2ccccc2)nc1C	11.5%	
Cc1ccccc1N=Nc1ccc(O)c2ncccc12		7.94 µM (active)
CN1C(=O)/C(=C\c2ccccc2F)Sc2ccc(C(=O)NC3CCN(Cc4ccccc4)CC3)cc21	1.37%	
Cc1n(Cc2ccccc2)c2ccccc2[n+]1Cc1ccccc1	-7.47%	
O=C(O)CSc1cc(NS(=O)(=O)c2ccc(Cl)cc2)c2ccccc2c1O	-8.84% [at 57.5 µM]	
C[C@@H]1CC=C[C@@H]2[C@H]1C(=O)N(Cc1ccccc1)[C@H]2c1ccccc1Br	2.07% [at 57.5 µM]	
Cc1ccc(Nc2c(-c3ccccn3)nc3cc(C)ccn23)cc1		3.55 µM (active)
COc1cc(C=CC(=O)c2cc(OC)c(OC)c(OC)c2)cc(OC)c1OC		10 µM (active)
CC(C)Nc1nc(NC(C)C)nc(N(C#N)CCOc2ccc(Cl)cc2Cl)n1	-13.3%	
Cc1ccc(CN2CC(C(=O)Nc3ncc(C)s3)CC2=O)cc1 (stereo not given)	-23.1%	
COc1cccc(-c2nn(C)c3sc(C(=O)NCCCN(C)Cc4ccccc4)cc23)c1	-27.4% [at 57.5 µM]	
CC(=O)Nc1ccc(CNc2nc(NC(C)C)nc3cc(-c4ccccc4)sc23)cc1		25.1 µM (active)
CC(=O)NC(c1ccco1)c1ccc2cccnc2c1O (stereo not given)	-22.3%	
CCOC(=O)c1ccc(NC(=O)c2nc[nH]c2C(=O)N[C@H](C)c2ccccc2)cc1	10.5%	
COc1ccc(NC(=O)c2oc3ccc(S(=O)(=O)N4CCC5(CC4)OCCO5)cc3c2C)cc1	-13.9%	
COc1ccccc1Cc1c(-c2ccco2)nc2c(C)cc(Br)cn12		8.91 µM (active)
OC(c1ccc(Cl)cc1)c1ncc(-c2cccc(C(F)(F)F)c2)[nH]1 (stereo not given)	6.35%	
CC(Sc1ccc(Cl)cc1)C(=O)NNC(=O)c1ccccc1O (stereo not given)	-6.65%	
Cc1cc(OCC(=O)Nc2ccc(Br)cc2)cc2c1C(=O)CC(C)(C)O2	-10.4%	
CCCC/C(C)=N/NC(=O)c1cn(-c2ccccc2)nc1-c1ccccc1	-5.57%	
CCCCn1c(N)c(S(=O)(=O)c2ccc(C)cc2)c2nc3ccccc3nc21	-27%	
